# Records with an inconclusive call do not appear. Values without a mark were called inactive. The call rests on the fitted dose curve; in most records, active means well fitted cell-killing curve with a large enough effect in the repeat runs; inconclusive means weak or mixed curves, or effect the other way; inactive means no such curve, though single readings can be large or run the other way.
# Experiment: qHTS assay for small molecule activators of the heat shock response signaling pathway - cell viability counter screen (AID 743209); further: nearly all actives have a fitted effect of over 50% in size
# Settings: HSE-bla HeLa viability, CellTiter-Glo luminescence, 5 h; series mostly up to 62.6 µM; activity change, negative = cytotoxicity: at the top concentration
# Text: U.S. Tox21 Program National Center for Advancing Translational Sciences [NCATS] NIH Chemical Genomics Center [NCGC] U.S. Environmental Protection Agency [EPA] National Institutes of Environmental Health Sciences [NIEHS] National Toxicology Program [NTP] U.S. Food and Drug Administration [FDA] Tox21 Assay Overview: Various chemicals, environmental and physiological stress conditions may lead to the activation of heat shock response/ unfolded protein response (HSR/UPR). There are three heat shock transcription factors (HSFs) (HSF-1, -2, and -4) mediating transcriptional regulation of the human HSR. To identify the compounds that activate HSR signaling, HSE-bla HeLa cell line (Invitrogen, Carlsbad, CA, USA) containing a beta-lactamase reporter gene under the control of the heat shock response elements was used to screen Tox21 10K compound library. The cytotoxicity of the Tox21 compound library against the HSE-bla HeLa cell line was tested in parallel by measuring the cell viability using CellTiter-Glo assay (Promega, Madison, WI) in the same wells.
# Tox21 Assay Protocol Summary: The CellSensor HSE-bla HeLa cells (Invitrogen, Carlsbad, CA, USA) were dispensed at 1500 cells/6uL/well into 1536-well black wall/clear bottom plates using a Multidrop combi (Thermo Fisher Scientific, Waltham, MA) dispenser. After the assay plates were incubated at 37 C and 5% CO2 overnight, 23 nL of compounds dissolved in DMSO, positive controls or DMSO only was transferred to the assay plate by a Pintool station (Kalypsys, San Diego, CA). The plates were incubated at 37 C for 5 h. After 1 uL of LiveBLAzerTM B/G FRET substrate was added using a Flying Reagent Dispenser (FRD, Beckman Coulter, Indianapolis, IN, USA), the plates were incubated at room temperature for 2.5 h, and fluorescence intensity was measured by an Envision plate reader (PerkinElmer, Shelton, CT). For cell viability readout that measures cytotoxicity, 3 ul/well of CellTiter-Glo reagent was added into the assay plates using a FRD. After 30 min incubation at room temperature, the luminescence intensity in the plates was measured using a ViewLux (PerkinElmer) plate reader.
# On the % scale 0 is the no-effect control and ±100 the full control effect.
row,Structure (SMILES),"activity change, negative = cytotoxicity"
1,CC(C)(C)c1cccc(O)c1,0.749%
2,CN1[C@@H]2CC[C@H]1CC(OC(=O)c1c[nH]c3ccccc13)C2 (stereo not given in full),2.5%
3,O=CCCc1ccccc1,3.68%
4,C=CCCC=C,0.601% [at 81.1 µM]
5,CCc1cc2cc(OC)c(OC)cc2c(Cc2ccccc2)n1,-24.7%
6,CCCCNCCCC,-5.08%
7,CC(C)CCCCCCc1ccc(OCCOCCO)cc1,10.7% [at 81.1 µM]
8,CC(C)(C)C1CCCCC1=O (stereo not given),-1.09%
9,NC(Cc1ccc(F)cc1)C(=O)O (stereo not given),-7.91% [at 5.95 µM]
10,C1CCOC1,-2.48% [at 81.1 µM]
11,OCc1ccccc1O,3.32%
12,CN(C)Cc1ccccc1,-2.93% [at 81.1 µM]
13,N#CSCC(=O)O,2.63%
14,N#Cc1ccc(C(c2ccc(C#N)cc2)n2cncn2)cc1,-4.34%
15,CCOC(=O)COc1ccc2c(c1)CC(NCC(O)c1cccc(Cl)c1)CC2 (stereo not given),6.33%
16,OCCN1CCN(CCO)CC1,-5.75% [at 81.1 µM]
17,Cc1c[nH]c(=S)[nH]c1=O,-20.7%
18,O=c1oc2c(O)c(O)cc3c(=O)oc4c(O)c(O)cc1c4c23,1.51% [at 29.1 µM]
19,CCCCC1CCC(=O)O1 (stereo not given),-4.87%
20,C=O,-2.04% [at 81.1 µM]

row,Structure (SMILES),"activity change, negative = cytotoxicity"
1,COC(=O)c1ccc2cc(C(=O)OC)ccc2c1,-17.5% [at 29.1 µM]
2,COc1ccc(S(=O)(=O)Nc2nnc(CC(C)C)s2)cc1,-22.8%
3,CC1=C(CC(=O)O)c2cc(F)ccc2/C1=C\c1ccc(S(C)(=O)=O)cc1,-4.64%
4,COC(=O)c1ccc(OC)cc1,0.443%
5,COc1cc2c(cc1N)oc1ccccc12,6.04% [at 81.1 µM]
6,Cc1nc(-c2ccccn2)ncc1C(=O)Nn1cc(C)c2cc(F)ccc21,1.44%
7,C[C@@H](N)C(=O)O,-15.5%
8,CCCCCCCCc1ccc(S(=O)(=O)O)cc1,-13.5%
9,Cc1cn([C@@H]2O[C@H](CO)[C@@H](O)[C@@H]2F)c(=O)[nH]c1=O,-3.94%
10,NC(=O)Cc1cccc(C(=O)c2ccccc2)c1N,-0.669%
11,O=C1CCN(c2ccccc2)N1,-12% [at 81.1 µM]
12,C=CC(C)(O)CC/C=C(\C)CCC=C(C)C (stereo not given),-6.69%
13,CC1(C)O[C@@H]2C[C@H]3[C@@H]4CCC5=CC(=O)CC[C@]5(C)[C@@]4(F)[C@@H](O)C[C@]3(C)[C@]2(C(=O)CCl)O1,4.03%
14,OCCN(CCO)CCN(CCO)CCO,3.49%
15,CCCCCCCCCC/C=C/C#N,-6.14%
16,C=C(C)C(=O)OCCOP(=O)(O)O,-3.31% [at 81.1 µM]
17,CC(C)(CO)[C@@H](O)C(=O)NCCC(=O)O,0.386% [at 81.1 µM]
18,CS(=O)(=O)c1ccc([C@@H](O)[C@@H](CF)NC(=O)C(Cl)Cl)cc1,0.94%
19,CC(C)C(=O)OC/C=C/c1ccccc1,12.7%
20,CCC(=O)O[C@]1(C(=O)SCF)[C@H](C)C[C@H]2[C@@H]3C[C@H](F)C4=CC(=O)C=C[C@]4(C)[C@@]3(F)[C@@H](O)C[C@@]21C,-2.57%

# — PubChem BioAssay (Tox21)
